Test results taken from PubChem BioAssay (Tox21).
Values joined by “and” are separate entries in the source; they are usually repeats but may differ in a detail not shown here. Identical values can stand only once. Results filed as inconclusive are left out. Active and inactive are the calls of the source. Unless noted, the call rests on the fitted dose curve; in most records, active means well fitted curve in the direction sought with a large enough effect in the repeat runs; inconclusive means weak or mixed curves; inactive means no such curve, though single readings can be large; an effect the other way counts as inactive or inconclusive.

Legend:
[1] = qHTS assay to identify small molecule antagonists of the thyroid receptor (TR) signaling pathway - cell viability counter screen (AID 743064); further: nearly all actives have a fitted effect of over 50% in size; further: potency means the concentration at half of the fitted maximal effect
In short: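 Fluorescence from CellTiter-Fluor, added after 23.5 h exposure at 37 °C, reported viability of GH3.TRE-Luc cells co-treated with compound and 1 nM T3. Measured in the same wells as the luciferase TR readout.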

[2] = qHTS assay to identify small molecule antagonists of the thyroid receptor (TR) signaling pathway (AID 743065); further: nearly all actives have a fitted effect of over 55% in size; further: potency means the concentration at half of the fitted maximal effect
In short: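 GH3.TRE-Luc rat pituitary cells (two TREs driving luciferase) were dosed with compound, then stimulated with 1 nM T3 (final) for 23.5 h at 37 C. ONE-Glo luminescence was the read-out, with CellTiter-Fluor fluorescence as the cytotoxicity counter-screen.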

[3] = system: thyroid hormone receptor (rat, GH3 cells); assay: qHTS assay to identify small molecule agonists of the thyroid receptor (TR) signaling pathway (AID 743066; calls by dose curve)
[4] = biological target: Estrogen receptor (Homo sapiens) (UniProt P03372); assay: qHTS assay to identify small molecule antagonists of the estrogen receptor alpha (ER-alpha) signaling pathway (AID 743069; active means well fitted curve in the direction sought with a large enough effect in the signal ratio in the repeat runs, not every such curve was filed as active; the % refers to the signal ratio)
In short: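 Beta-lactamase FRET fluorescence is read after 2 hr at room temperature with LiveBLAzer B/G substrate. Before that, ER-alpha-bla HEK293 cells sit 4 hr after plating, then receive compound plus 17beta-estradiol and incubate 18 hr at 37C.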

[5] = qHTS assay to identify small molecule antagonists of the estrogen receptor alpha (ER-alpha) signaling pathway - cell viability counter screen (AID 743074; calls by dose curve;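 further: HEK293 cells carrying ER-alpha-UAS-bla reporter stimulated with 17beta-estradiol; nearly all actives have a fitted effect of over 45% in size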)
[6] = biological target: Estrogen receptor (Homo sapiens) (UniProt P03372); assay: qHTS assay to identify small molecule agonists of the estrogen receptor alpha (ER-alpha) signaling pathway (AID 743075; calls by dose curve;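 further: HEK293 GripTite cells with ER-alpha and UAS-driven beta-lactamase reporter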)
[7] = biological target: Estrogen receptor (Homo sapiens) (UniProt P03372); assay: qHTS assay to identify small molecule agonists of the estrogen receptor alpha (ER-alpha) signaling pathway using the BG1 cell line (AID 743079); details: BG1Luc4E2 cells, ERE-luciferase agonist, 22 h; further: nearly all actives have a fitted effect of over 20% in size; further: potency means the concentration at half of the fitted maximal effect
[8] = qHTS assay to identify small molecule antagonists of the estrogen receptor alpha (ER-alpha) signaling pathway using the BG1 cell line (AID 743080; calls by dose curve;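 further: BG1 cells stimulated with 17beta-estradiol alongside compound; nearly all actives have a fitted effect of over 25% in size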)
In short: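 After 5 days in phenol-red-free 10% charcoal-stripped FBS medium, BG1-Luc-4E2 cells were seeded, left 24 h at 37 C, co-treated with compounds and 17beta-estradiol for 21.5 h, then assayed for viability and luciferase.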

[9] = qHTS assay to identify small molecule antagonists of the estrogen receptor alpha (ER-alpha) signaling pathway using the BG1 cell line - cell viability counter screen (AID 743081);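 further: compound given together with 17beta-estradiol as the ER stimulus; nearly all actives have a fitted effect of over 45% in size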
Aromatase (Homo sapiens) = Aromatase (Homo sapiens) (UniProt P11511); assay: qHTS assay to identify aromatase inhibitors (AID 743083); further: nearly all actives have a fitted effect of over 55% in size
On the % scale 0 is the no-effect control and ±100 the full control effect.

Chain of Aromatase (Homo sapiens) (P11511 whole entry, looked up): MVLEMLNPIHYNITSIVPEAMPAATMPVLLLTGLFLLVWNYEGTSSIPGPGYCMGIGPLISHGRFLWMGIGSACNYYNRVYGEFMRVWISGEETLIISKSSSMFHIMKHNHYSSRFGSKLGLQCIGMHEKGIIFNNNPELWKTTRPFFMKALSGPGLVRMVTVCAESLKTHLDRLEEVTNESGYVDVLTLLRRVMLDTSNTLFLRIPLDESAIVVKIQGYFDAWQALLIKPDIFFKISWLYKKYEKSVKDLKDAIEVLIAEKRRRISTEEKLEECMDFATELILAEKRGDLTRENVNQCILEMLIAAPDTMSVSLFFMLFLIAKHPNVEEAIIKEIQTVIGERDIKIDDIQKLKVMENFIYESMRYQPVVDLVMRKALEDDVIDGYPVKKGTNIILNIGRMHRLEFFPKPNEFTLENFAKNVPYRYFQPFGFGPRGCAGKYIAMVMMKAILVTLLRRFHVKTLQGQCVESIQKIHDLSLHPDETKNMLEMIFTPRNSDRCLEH
Chain of Estrogen receptor (Homo sapiens) (P03372 whole entry, looked up): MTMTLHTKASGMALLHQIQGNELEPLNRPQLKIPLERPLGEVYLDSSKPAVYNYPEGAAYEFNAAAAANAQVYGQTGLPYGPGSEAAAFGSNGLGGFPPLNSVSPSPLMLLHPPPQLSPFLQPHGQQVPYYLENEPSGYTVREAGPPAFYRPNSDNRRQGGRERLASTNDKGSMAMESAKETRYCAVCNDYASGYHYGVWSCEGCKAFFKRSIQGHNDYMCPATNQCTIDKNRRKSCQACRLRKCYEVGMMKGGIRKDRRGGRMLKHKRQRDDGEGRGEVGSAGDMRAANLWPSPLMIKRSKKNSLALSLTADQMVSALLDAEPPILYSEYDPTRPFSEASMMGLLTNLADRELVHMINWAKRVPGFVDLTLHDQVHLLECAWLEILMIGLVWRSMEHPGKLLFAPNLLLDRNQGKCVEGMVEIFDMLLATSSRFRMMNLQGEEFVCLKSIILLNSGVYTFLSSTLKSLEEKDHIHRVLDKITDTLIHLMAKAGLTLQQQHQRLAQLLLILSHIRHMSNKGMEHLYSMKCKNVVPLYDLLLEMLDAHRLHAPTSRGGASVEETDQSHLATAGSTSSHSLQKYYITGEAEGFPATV

NC(=O)O
inactive: Potency [1] | Potency [2] | Potency [3] | Potency [4] | outcome [5] | Potency [6] | activation ([7]; at 70.3 µM (top of the series)) -5.63% | Potency [8] | Potency [9] | Potency (Aromatase (Homo sapiens))

CC(C)CP(=S)(S)CC(C)C
inactive: Potency [1] | Potency [2] | Potency [3] | Potency [4] | outcome [5] | Potency [6] | activation ([7]; at 70.3 µM (top of the series)) -12.9% | Potency [8] | Potency [9] | Potency (Aromatase (Homo sapiens))

CCC1(c2ccccc2)C(=O)NC(=O)NC1=O
inactive: Potency [1] | Potency [2] | Potency [3] | Potency [4] | outcome [5] | Potency [6] | activation ([7]; at 70.3 µM (top of the series)) -1.3% | activation ([7]; at 95 µM (top of the series)) -10.3% | Potency [8] | Potency [9] | Potency (Aromatase (Homo sapiens))

ClC(Br)Br
inactive: Potency [1] | Potency [2] | Potency [3] | Potency [4] | outcome [5] | Potency [6] | activation ([7]; at 70.3 µM (top of the series)) 1.01% | Potency [8] | Potency [9] | Potency (Aromatase (Homo sapiens))

[O]=[Cd]
inactive: Potency [1] | Potency [2] | Potency [3] | Potency [4] | outcome [5] | Potency [6] | activation ([7]; at 70.3 µM (top of the series)) -13.8% and 18.3% | Potency [8] | Potency [9] | Potency (Aromatase (Homo sapiens))

O=NN1CCN(N=O)CC1
inactive: Potency [1] | Potency [2] | Potency [3] | Potency [4] | outcome [5] | Potency [6] | activation ([7]; at 70.3 µM (top of the series)) 9.64% | Potency [8] | Potency [9] | Potency (Aromatase (Homo sapiens))

CCOc1nc(C(Cl)(Cl)Cl)ns1
inactive: Potency [1] | Potency [2] | Potency [3] | Potency [4] | outcome [5] | Potency [6] | activation ([7]; at 70.3 µM (top of the series)) 4.23% | Potency [8] | Potency [9] | Potency (Aromatase (Homo sapiens))

CCCCP(CCCC)CCCC
inactive: Potency [1] | Potency [2] | Potency [3] | Potency [4] | outcome [5] | Potency [6] | activation ([7]; at 70.3 µM (top of the series)) 0.877% | Potency [8] | Potency [9] | Potency (Aromatase (Homo sapiens))

C[N+](C)=CCl
inactive: Potency [1] | Potency [2] | Potency [3] | Potency [4] | outcome [5] | Potency [6] | activation ([7]; at 70.3 µM (top of the series)) 20.5% | Potency [8] | Potency [9] | Potency (Aromatase (Homo sapiens))

C#CCN1C(=O)COc2cc(F)c(N3C(=O)C4=C(CCCC4)C3=O)cc21
inactive: Potency [1] | Potency [2] | Potency [3] | Potency [4] | outcome [5] | Potency [6] | activation ([7]; at 70.3 µM (top of the series)) -23.7% | Potency [8] | Potency [9] | Potency (Aromatase (Homo sapiens))

CCC(Cl)[N+](=O)[O-] (stereo not given)
inactive: Potency [1] | Potency [2] | Potency [3] | Potency [4] | outcome [5] | Potency [6] | activation ([7]; at 95 µM (top of the series)) -4.86% | Potency [8] | Potency [9] | Potency (Aromatase (Homo sapiens))

OC(Cn1cncn1)(c1ccc(F)cc1)c1ccccc1F (stereo not given)
inactive: Potency [1] | Potency [2] | Potency [3] | Potency [4] | outcome [5] | Potency [6] | activation ([7]; at 70.3 µM (top of the series)) -1% | Potency [8] | Potency [9]

O=C(O)c1cccc(Cl)c1
inactive: Potency [1] | Potency [2] | Potency [3] | Potency [4] | outcome [5] | Potency [6] | activation ([7]; at 70.3 µM (top of the series)) 2.91% | Potency [8] | Potency [9] | Potency (Aromatase (Homo sapiens))

O=[N+]([O-])c1ccc(CBr)cc1
inactive: Potency [1] | Potency [2] | Potency [3] | Potency [4] | outcome [5] | Potency [6] | activation ([7]; at 95 µM (top of the series)) 2.58% | Potency [8] | Potency [9] | Potency (Aromatase (Homo sapiens))

BrCCCCCCBr
inactive: Potency [1] | Potency [2] | Potency [3] | Potency [4] | outcome [5] | Potency [6] | activation ([7]; at 70.3 µM (top of the series)) -3.68% | Potency [8] | Potency [9] | Potency (Aromatase (Homo sapiens))

CS(=O)(=O)c1cc(C(F)(F)F)ccc1C(=O)c1cnoc1C1CC1
inactive: Potency [1] | Potency [2] | Potency [3] | Potency [4] | outcome [5] | Potency [6] | activation ([7]; at 70.3 µM (top of the series)) 0.699% | Potency [8] | Potency [9] | Potency (Aromatase (Homo sapiens))

CC(CC(C#N)(c1ccccc1)c1ccccc1)N(C)C (stereo not given)
active: Potency [1] 24.2 µM | Potency [2] 30.5 µM
inactive: Potency [3] | Potency [4] | outcome [5] | Potency [6] | activation ([7]; at 70.3 µM (top of the series)) -6.75% | Potency [8] | Potency [9] | Potency (Aromatase (Homo sapiens))

CCOP(=S)(OCC)SCSc1ccc(Cl)cc1
inactive: Potency [1] | Potency [2] | Potency [3] | Potency [4] | outcome [5] | Potency [6] | Potency [8] | Potency [9] | Potency (Aromatase (Homo sapiens))
active: Potency [7] 26.6 µM and 24.3 µM

N#Cc1ccncc1
inactive: Potency [1] | Potency [2] | Potency [3] | Potency [4] | outcome [5] | Potency [6] | activation ([7]; at 95 µM (top of the series)) 1.2% | Potency [8] | Potency [9] | Potency (Aromatase (Homo sapiens))

CCOP(=S)(OCC)Oc1nc(Cl)n(C(C)C)n1
inactive: Potency [1] | Potency [2] | Potency [3] | Potency [4] | outcome [5] | Potency [6] | activation ([7]; at 70.3 µM (top of the series)) 5.59% | Potency [8] | Potency [9] | Potency (Aromatase (Homo sapiens))

O=C(O)c1ccc2[nH]cc(CCCCN3CC=C(c4ccccc4)CC3)c2c1
inactive: Potency [1] | Potency [2] | Potency [3] | Potency [4] | outcome [5] | Potency [6] | activation ([7]; at 70.3 µM (top of the series)) -2.02% | Potency [8] | Potency [9] | Potency (Aromatase (Homo sapiens))

OCCBr
inactive: Potency [1] | Potency [2] | Potency [3] | Potency [4] | outcome [5] | Potency [6] | activation ([7]; at 70.3 µM (top of the series)) 6.61% | Potency [8] | Potency [9] | Potency (Aromatase (Homo sapiens))

C[C@@H]1CN(C2CCC(C#N)(c3ccc(F)cc3)CC2)CC[C@]1(C(=O)O)c1ccccc1 (stereo not given in full)
inactive: Potency [1] | Potency [2] | Potency [3] | Potency [4] | outcome [5] | Potency [6] | activation ([7]; at 32.5 µM (top of the series)) -0.22% | Potency [8] | Potency [9] | Potency (Aromatase (Homo sapiens))
